Where “and” joins values, the source holds several entries; their conditions need not be identical. Equal entries are not always repeated. Among all 5,500 compounds or so, about 2,000 (36%) were called active. Roughly 18% stayed inconclusive and do not appear here. Cut-off read from the data, not from the text of the source: active = normalized growth mostly below about 0.91 (no sharp cut-off); inconclusive = no clear call, values can overlap the other calls; inactive = mostly above about 0.92. The list shows a part of the results.
Test: chemical genetic growth profiling, strain panel (AID 1159580);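 note: tested at 20 µM; growth read once vehicle control cultures reached saturation at 30 °C; 1 = growth at the plate median or of vehicle wells; lower values mean less growth of the strain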
Details: S. cerevisiae deletion strains, growth OD

Measured: normalized growth

NCCc1c[nH]c2ccccc12
inactive: locus YAL013W, strain DEP1, active compounds read low 0.983 and 0.988 | locus YAL021C, strain ccr4, active compounds read low 0.967 | locus YAL026C, strain drs2, active compounds read low 0.96 | locus YAL030W, strain snc1, active compounds read low 0.969 | locus YAL040C, strain CLN3, active compounds read low 1.08 | locus YBL061C, strain skt5, active compounds read low 0.959 | locus YBR009C, strain hhf1, active compounds read low 0.988 | locus YBR021W, strain FUR4, active compounds read low 1.01 | locus YBR023C, strain chs3, active compounds read low 0.945 | locus YBR171W, strain sec66, active compounds read low 0.955 | locus YBR229C, strain ROT2, active compounds read low 0.954 | locus YBR231C, strain swc5, active compounds read low 0.962 | locus YBR279W, strain paf1, active compounds read low 0.942 | locus YCL011C, strain gbp2, active compounds read low 0.945 | locus YCL016C, strain dcc1, active compounds read low 0.98 | locus YCL029C, strain bik1, active compounds read low 0.994 | locus YCL061C, strain MRC1 (second series), active compounds read low 0.998 | locus YCL061C, strain MRC1, active compounds read low 0.967 | locus YCL069W, strain vba3, active compounds read low 0.973 | locus YCR088W, strain abp1, active compounds read low 0.967 | locus YDL005C, strain med2, active compounds read low 0.974 | locus YDL035C, strain GPR1, active compounds read low 0.977 | locus YDL040C, strain nat1, active compounds read low 0.96 | locus YDL074C, strain BRE1, active compounds read low 1 | locus YDL101C, strain DUN1, active compounds read low 0.987 | locus YDL134C, strain PPH21, active compounds read low 0.964 | locus YDL185W, strain tfp1, active compounds read low 0.988 | locus YDL192W, strain arf1, active compounds read low 0.985 | locus YDR001C, strain nth1, active compounds read low 0.954 | locus YDR069C, strain doa4, active compounds read low 0.913 | locus YDR101C, strain arx1, active compounds read low 1.01 | locus YDR137W, strain rgp1, active compounds read low 0.934 | locus YDR150W, strain NUM1, active compounds read low 0.967 | locus YDR159W, strain sac3, active compounds read low 0.925 | locus YDR162C, strain NBP2, active compounds read low 0.954 | locus YDR195W, strain ref2 0.926 | locus YDR297W, strain sur2, active compounds read low 0.967 | locus YDR318W, strain mcm21, active compounds read low 0.999 | locus YDR334W, strain swr1, active compounds read low 0.94 | locus YDR335W, strain msn5, active compounds read low 0.961 | locus YDR363W, strain ESC2, active compounds read low 0.975 | locus YDR388W, active compounds read low 0.997 | locus YDR392W, strain spt3, active compounds read low 1.01 | locus YDR502C, strain sam2, active compounds read low 0.993 | locus YEL003W, strain gim4, active compounds read low 0.978 | locus YEL037C, strain rad23, active compounds read low 0.958 | locus YEL061C, strain CIN8 (second series), active compounds read low 0.957 | locus YEL061C, strain CIN8, active compounds read low 0.98 | locus YER002W, strain NOP16, active compounds read low 0.99 | locus YER015W, strain faa2, active compounds read low 0.975 | locus YER016W, strain bim1, active compounds read low 0.964 | locus YER110C, active compounds read low 0.967 | locus YER111C, strain swi4, active compounds read low 0.973 | locus YER155C, strain BEM2 (second series), active compounds read low 0.923 | locus YER155C, strain BEM2, active compounds read low 0.998 | locus YER167W, strain BCK2, active compounds read low 0.982 | locus YFR010W, strain ubp6, active compounds read low 0.951 | locus YGL078C, strain dbp3, active compounds read low 0.98 | locus YGL086W, strain mad1, active compounds read low 0.966 | locus YGL167C, strain pmr1, active compounds read low 0.939 | locus YGL173C, strain kem1, active compounds read low 0.992 | locus YGL227W, strain vid30, active compounds read low 0.937 | locus YGL240W, strain doc1, active compounds read low 0.964 | locus YGL248W, strain PDE1, active compounds read low 0.983 | locus YGL253W, strain hxk2, active compounds read low 0.952 | locus YGR078C, strain PAC10, active compounds read low 1.01 and 0.994 | locus YGR135W, strain pre9, active compounds read low 0.989 | locus YGR229C, strain SMI1, active compounds read low 1.01 | locus YGR252W, strain gcn5, active compounds read low 0.911 | locus YHR013C, strain ard1, active compounds read low 0.949 | locus YHR027C, strain rpn1, active compounds read low 0.962 | locus YHR030C, strain SLT2, active compounds read low 0.987 and 0.959 | locus YHR079C, strain IRE1 (second series), active compounds read low 0.998 | locus YHR079C, strain IRE1, active compounds read low 0.957 | locus YHR094C, strain hxt1, active compounds read low 0.994 | locus YHR129C, strain ARP1, active compounds read low 1 | locus YHR142W, strain chs7, active compounds read low 0.965 | locus YHR200W, strain rpn10, active compounds read low 1 | locus YIL066C, strain RNR3, active compounds read low 0.985 | locus YIL073C, strain SPO22, active compounds read low 0.959 | locus YIL125W, strain kgd1, active compounds read low 0.983 | locus YIR030C, strain dcg1, active compounds read low 0.981 | locus YJL092W, strain hpr5, active compounds read low 0.963 | locus YJL095W, strain BCK1 (second series), active compounds read low 0.96 | locus YJL095W, strain BCK1, active compounds read low 1.03 and 0.994 | locus YJL115W, strain asf1, active compounds read low 0.961 | locus YJL129C, strain trk1, active compounds read low 0.963 | locus YJL134W, strain LCB3, active compounds read low 0.984 | locus YJL154C, strain vps35, active compounds read low 0.948 | locus YJL164C, strain tpk1, active compounds read low 0.989 | locus YJL166W, strain qcr8, active compounds read low 0.938 | locus YJL168C, strain set2, active compounds read low 1 | locus YJL187C, strain SWE1 (second series), active compounds read low 1 | locus YJL187C, strain SWE1, active compounds read low 0.967 | locus YJR043C, strain POL32, active compounds read low 1.02 | locus YJR066W, strain TOR1, active compounds read low 0.926
